Cruzain noTriton = blocks cruzain activity in detergent-free assay; P25779; purified cruzain, Z-FR-AMC fluorescence, no detergent; Potency, µM, without a hit: max response, negative = inhibition, usual class: inhibitors; hit rate 2.3% among 200,000;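 also: plate controls were enzyme without inhibitor for no effect and buffer without enzyme for full effect; nearly all actives have a fitted effect of over 40% in size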
Target sequence (P25779 123-467 limits assumed): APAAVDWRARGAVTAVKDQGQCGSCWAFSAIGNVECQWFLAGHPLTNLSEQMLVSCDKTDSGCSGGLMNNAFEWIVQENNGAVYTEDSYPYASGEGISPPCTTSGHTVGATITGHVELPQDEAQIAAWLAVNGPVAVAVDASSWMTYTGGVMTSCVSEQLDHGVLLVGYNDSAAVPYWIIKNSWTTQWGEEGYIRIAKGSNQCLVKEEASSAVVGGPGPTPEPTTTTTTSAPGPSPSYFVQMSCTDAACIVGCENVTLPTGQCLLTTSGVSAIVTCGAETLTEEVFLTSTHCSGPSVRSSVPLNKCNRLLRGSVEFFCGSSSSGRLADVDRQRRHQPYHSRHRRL
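Purified cruzain at 1.5 nM, pre-incubated 15 min with compound at room temperature in 100 mM sodium acetate pH 5.5, 5 mM DTT, 0.00005% Triton X-100. Reaction started with 2 uM Z-FR-AMC; AMC fluorescence increase over 60 s gives rate.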
Cruzain inh Det = blocks cruzain activity in presence of Triton detergent | P25779 | purified cruzain, Z-FR-AMC fluorescence, 0.01% Triton | Potency, µM, for the others: max response, negative = inhibition, actives largely listed as inhibitors | hit rate 0.43% among 200,000;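 also: plate controls were neutral wells for no effect and buffer without enzyme for full effect; nearly all actives have a fitted effect of over 40% in size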
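Cruzain (1.5 nM) preincubated 15 min at RT with compound in 100 mM sodium acetate pH 5.5, 5 mM DTT, 0.01% Triton X-100. Reaction started with 2 uM Z-FR-AMC; AMC fluorescence (ex 360/em 450 nm) change over 60 s gave rate.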
An asterisk follows results filed as active; ? = inconclusive; . = no result shown. This is a sample that favours compounds with a hit; in the whole collection about 2.6% have one here. Calls follow the shape of the dose curve; as a rule, active = well fitted curve in the direction sought with a large enough effect; inconclusive = small, poorly fitted or top-dose-only effect, or another doubt; inactive = no such curve, though single readings can be large; an effect the other way counts as inactive or inconclusive. Potency is read from the fitted curve at half-maximal effect.

SMILES	Cruzain noTriton	Cruzain inh Det
CC(C)(C)n1ncc2c(=O)n(CC(=O)NCCc3ccccc3)cnc21	0.7%	0.4%
COc1cc(CCC(=O)NCc2ccc3c(c2)CCN3C(=O)c2ccccc2)cc(OC)c1OC	?	3.8%
COc1ccccc1NC(=O)c1nc[nH]c1C(=O)Nc1ccccc1OC	10µM*	4.8%
COc1cc(NS(=O)(=O)c2ccc(NC(=O)C(C)Oc3ccc(Cl)cc3Cl)cc2)nc(OC)n1 (stereo not given)	15.6%	-19.1%
CC(=O)c1ccc2c(c1)C1C(Cl)C(Sc3ccccc3[N+](=O)[O-])CC1C(c1ccccc1[N+](=O)[O-])N2 (stereo not given)	3.16µM*	-10.6%
CC(=O)Nc1nnc(SCC(=O)c2ccc3c(c2)Cc2ccccc2-3)s1	11.7%	-0.1%
Cc1ccc(NC(=O)c2sc3ccccc3c2Cl)cc1	-9.3%	-1.2%
Cc1ccc(NC(=O)N2CCN(c3cc(-c4noc(C)n4)ccc3C)CC2)c(F)c1	3.9%	-2.3%
COc1ccc(NC(=O)c2cc(C)nc3ccccc23)cc1S(=O)(=O)Nc1ccccc1Cl	?	-6.9%
C1=C(c2ccccc2)Nc2nnnn2C1c1cccs1 (stereo not given)	-7.3%	3.5%
O=C(CSc1nc(-c2ccccc2)nc2c1Cc1ccccc1O2)Nc1ccccc1	25.1µM*	9.1%
O=C(CSc1nc(-c2ccccc2)c(-c2ccccc2)o1)Nc1nncs1	6.5%	-0.4%
CCN(CC)C(=O)Cn1nnc2sc(-c3ccccc3)cc2c1=O	10.1%	-7.9%
Brc1ccc(C2Nc3cccc4cccc(c34)N2)o1	7.94µM*	-12.5%
C/C(CC(=O)Nc1ccc(C)c(Cl)c1)=N\NC(=O)Cc1ccccc1	11.4%	-2.6%
CN(c1ccccc1C(=O)O)S(=O)(=O)c1ccc2[nH]c(=O)oc2c1	5.5%	-0.8%
Cc1ccc(NC(=S)N(Cc2cccs2)Cc2cc3cc(C)cc(C)c3[nH]c2=O)cc1	25.1µM*	-4.1%
COc1ccc(Cl)cc1NC(=O)C(=O)N/N=C/c1cc(C)n(-c2ccc(C)cc2)c1C	12.6µM*	-8.9%
Cc1cccc(NC(=O)CSc2nc(C)c(CC(=O)c3ccc(Br)cc3)c(C)c2C#N)c1C	12.6µM*	2.9%
CC(=O)c1c(C)[nH]c(C(=O)CSc2nnc(-c3ccccc3)n2Cc2ccc3c(c2)OCO3)c1C	11.6%	2.6%
O=C(Nc1cccc(C(F)(F)F)c1)C1CCCN(S(=O)(=O)c2cccc3nsnc23)C1 (stereo not given)	-20.5%	-10.4%
C/C=C\C[C@@H](C)[C@@H](O)[C@H]1C(=O)N[C@@H](CC)C(=O)N(C)CC(=O)N(C)[C@@H](CC(C)C)C(=O)N[C@@H](C(C)C)C(=O)N(C)[C@@H](CC(C)C)C(=O)N[C@@H](C)C(=O)N[C@H](C)C(=O)N(C)[C@@H](CC(C)C)C(=O)N(C)[C@@H](CC(C)C)C(=O)N(C)[C@@H](C(C)C)C(=O)N1C	.	-4.1%
COc1ccc2c(c1)CC/C(=C/c1ccco1)C2=O	20µM*	22.4µM*
CCOC(=O)c1c(C2COc3ccccc3O2)csc1N (stereo not given)	-5.6%	-7.0%
COc1ccc2c(c1)C(=O)[C@H](OC(=O)Nc1ccc(OC(F)F)cc1)[C@@H](c1ccc(OC)c(Br)c1)O2	-8.6%	-3.6%
SMILES	Cruzain noTriton	Cruzain inh Det
CC(C)(C)C1CCc2oc3ccc(NS(=O)(=O)c4cc(Cl)ccc4Cl)cc3c2C1 (stereo not given)	3.98µM*	-2.1%
Nc1nc(C(=O)O)c(N=Nc2ccccc2)c(=O)[nH]1	-8.6%	3.1%
CCC(C)NC(=O)COC(=O)c1ccccc1OCC(=O)Nc1ccc(Br)cc1 (stereo not given)	14.9%	2.8%
Cc1cc(C(=O)Nc2sc3c(c2C#N)CCC(C)C3)no1 (stereo not given)	-7.0%	-1.7%
OCCN1CCN(C(=S)c2ccc(Cl)c(Cl)c2)CC1	25.1µM*	-28.4%
Cc1cccc(NS(=O)(=O)c2ccc3[nH]c(=O)[nH]c3c2)c1C	5.8%	-1.9%
CNC(=O)c1[nH]cnc1C(=O)Nc1ccc(C)cc1	-12.2%	-1.5%
Cc1ccc(NC(=O)CSc2nnnn2-c2ccc3c(c2)OCO3)cc1C	25.1µM*	3.6%
N#Cc1ccc(-n2c(-c3ccccc3)nnc2-c2ccccc2)cc1C#N	20µM*	-10.5%
N#C/C(=C\c1ccc(OC(=O)c2ccc(Br)s2)cc1)c1nc2ccccc2[nH]1	5.01µM*	-4.3%
COc1cc(OC)cc(-c2nc3ccccc3c(=O)n2OC(=O)c2ccc(Br)cc2)c1	25.1µM*	-2.3%
Cc1ccc(CN2C(=O)c3ccccc3Sc3ccc(C(=O)NC4CCCCC4)cc32)cc1	?	0.1%
COc1ccc2c(c1)c1c(c(=O)n(-c3cccc(C)c3)c(=O)n1CC(=O)N1CCCC1)n2C	-12.4%	-2.2%
CCOC(=O)c1ccc(N2C(=O)c3n[nH]c(-c4cccs4)c3C2c2ccc(OCC)cc2)cc1 (stereo not given)	?	-3.1%
COc1ccc(OC)c(NC(=O)C2CCCN(S(=O)(=O)c3ccc4[nH]c(=O)ccc4c3)C2)c1 (stereo not given)	28.7%	-4.4%
COc1ccc(/C=N/NC(=S)Nc2ccccc2)cc1COc1ccc(F)cc1	7.94µM*	-8.9%
COc1ccc(S(=O)(=O)Nc2ccccc2C(=O)NCc2ccco2)cc1Br	25.1µM*	?
Cc1cc(C)c(Cn2c(C(O)c3ccccc3)nc3ccccc32)c(C)c1 (stereo not given)	?	1.4%
CCC(C)C(=O)O[C@H]1C[C@@H](C)C=C2C=C[C@H](C)[C@H](CC[C@@H]3C[C@@H](O)CC(=O)O3)C21 (stereo not given in full)	?	-3.7%
Cc1ccc(C2=N/C(=C\N3CCCCC3)C(=O)O2)cc1	-9.3%	-8.7%
CC(=O)N[C@@H](CSC(=O)[C@]1([C@@H](O)C(C)C)NC(=O)[C@H](C)[C@@H]1O)C(=O)O	-7.4%	2.6%
CCOC(=O)c1sc(N(Cc2ccccc2)C(=O)CSc2nnc(C3CC3)n2N)nc1C	-8.8%	0.5%
O=C1OC(c2ccco2)=N/C1=C\c1ccc(-c2cccc(C(F)(F)F)c2)o1	12.6µM*	-11.0%
COc1cccc(-c2cc(C(=O)Nc3ccc4c(c3)OCCO4)c3ccccc3n2)c1	?	-7.3%
C#CCOc1c(Cl)cc(/C=N/NC(N)=S)cc1OCC	0.631µM*	2µM*
SMILES	Cruzain noTriton	Cruzain inh Det
CCOc1ccccc1NC(=O)c1nc[nH]c1C(=O)Nc1ccccc1OCC	-5.4%	3.1%
CCCOc1ccc(-c2nc(C#N)c(N3CCc4ccccc4C3)o2)cc1	-92.4%	25.1µM*
CCOc1ccc(C(=O)Nc2cc(-c3ccccc3)no2)cc1	20µM*	-2.4%
CC1CC2C3CC(F)C4=CC(=O)C=C[C@@]4(C)[C@@]3(F)C(O)C[C@]2(C)[C@]1(O)C(=O)COC(=O)C(C)(C)C (stereo not given in full)	1.8%	-2.9%
CCCCOc1ccc(S(=O)(=O)Nc2ccc(-c3ccc(N4CCCCC4)nn3)cc2)cc1	31.6µM*	-4.7%
Cc1ccc(O)c(C(=O)c2cnc3c(c2)CN(CCC(C)C)C(=O)N3)c1	10µM*	-2.3%
Cc1nc2nc(SCC(=O)N(C)Cc3ccccc3)nn2c(C)c1Cc1ccccc1Cl	1.4%	-9.4%
COCCCNC(=O)c1sc2nc(C)c(C(=O)Nc3ccc(Cl)cc3)c(-c3ccc(Br)cc3)c2c1N	?	-4.6%
COC(=O)c1ccc(C2c3c(oc4cc(C)c(C)cc4c3=O)C(=O)N2c2ccccn2)cc1 (stereo not given)	-4.0%	-0.3%

Screening results: PubChem, National Center for Advancing Translational Sciences (NCATS)
